Assay [1] deals with Estrogen receptor beta (Homo sapiens) (UniProt Q92731). Put plainly: qHTS assay to identify small molecule agonists of the estrogen receptor beta (ER-beta) signaling pathway (AID 1259377; active means well fitted activation curve with a large enough effect in the signal ratio in the repeat runs, not every such curve was filed as active; the % refers to the signal ratio). The method in brief:
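ER-beta-UAS-bla HEK293T cells in medium with 2% charcoal-stripped FBS were exposed to compounds for 16 h at 37C. Beta-lactamase reporter activity was read as fluorescence after 2 h with LiveBLAzer B/G FRET substrate at room temperature.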

For assay [2] the target is unchanged. Put plainly: qHTS assay to identify small molecule antagonists of the estrogen receptor beta (ER-beta) signaling pathway (AID 1259378; active means well fitted inhibition curve with a large enough effect in the signal ratio in the repeat runs, not every such curve was filed as active; the % refers to the signal ratio). The gist of the method:
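ER-beta-UAS-bla HEK293T cells in 2% charcoal-stripped FBS medium treated with compound plus 1nM final 17-beta-estradiol for 16 hr at 37C. Beta-lactamase reporter read by FRET substrate fluorescence after 2 hours at room temperature.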

Assay [3] in a line: qHTS assay to identify small molecule agonists of the androgen receptor (AR) signaling pathway in the presence of an antagonist - cell viability counter screen (AID 1259379). Further: nearly all actives have a fitted effect of over 25% in size. Further: potency means the concentration at half of the fitted maximal effect. The gist of the method:
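Counter screen for cell viability run in parallel with the AR agonist-mode luciferase assay. MDA-kb2 cells were co-treated with nilutamide (3.0uM final) and compounds, then incubated 16 hr at 37C, and CellTiter-Fluor fluorescence was measured.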

The nature of assay [4]: qHTS assay to identify small molecule antagonists of the estrogen receptor beta (ER-beta) signaling pathway - cell viability counter screen (AID 1259382). Further: series mostly up to about 92 µM; nearly all actives have a fitted effect of over 55% in size. The gist of the method:
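HEK293T ER-beta-UAS-bla, 2% charcoal-stripped FBS; compounds + 1nM E2 16 hr 37C; CellTiter-Glo luminescence, 30 min RT.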

Assay [5] can be described thus: qHTS assay to identify small molecule agonists or antagonists of the thyroid stimulating hormone receptor (TSHR) signaling pathway - wild type cell line counter screen (AID 1259384; calls by dose curve). The gist of the method: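 Wild-type Hek293 cells, 800/well, 18 h at 37C, then compound with Ro20-1724 for 30 min RT. cAMP by HTRF (cAMP-d2/anti-cAMP cryptate), 1 h RT, fluorescence read. 15 concentrations, triplicates.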

Assay [6] can be described thus: qHTS assay to identify small molecule agonists of the estrogen receptor alpha (ER-alpha) signaling pathway in the presence of an antagonist - cell viability counter screen (AID 1259386).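 Further: cells exposed to compounds for 22 h at 37 °C before the viability read; nearly all actives have a fitted effect of over 30% in size.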 Further: potency means the concentration at half of the fitted maximal effect. The method in brief:
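Steps: 5-day stripped-FBS culture; seed and incubate 24hr; add ICI-182,780 (10.0nM final); pin 15-point compound titration; incubate 22hr at 37C; add CellTiter-Fluor at 21hr; read fluorescence.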

For assay [7], the target named is Progesterone receptor (Homo sapiens) (UniProt P06401). Put plainly: qHTS assay to identify small molecule agonists of the progesterone receptor (PR) signaling pathway (AID 1346784; calls by dose curve; further: nearly all actives have a fitted effect of over 30% in size). The gist of the method: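 PR-UAS-bla HEK 293T cells (beta-lactamase reporter under UAS) in 2% charcoal-stripped FBS, dosed with 23 nL compound after 6 hr, incubated 16hr at 37C. LiveBLAzer B/G FRET substrate added, fluorescence read after 2 hours.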
Chain of Progesterone receptor (Homo sapiens) (P06401 whole entry, looked up): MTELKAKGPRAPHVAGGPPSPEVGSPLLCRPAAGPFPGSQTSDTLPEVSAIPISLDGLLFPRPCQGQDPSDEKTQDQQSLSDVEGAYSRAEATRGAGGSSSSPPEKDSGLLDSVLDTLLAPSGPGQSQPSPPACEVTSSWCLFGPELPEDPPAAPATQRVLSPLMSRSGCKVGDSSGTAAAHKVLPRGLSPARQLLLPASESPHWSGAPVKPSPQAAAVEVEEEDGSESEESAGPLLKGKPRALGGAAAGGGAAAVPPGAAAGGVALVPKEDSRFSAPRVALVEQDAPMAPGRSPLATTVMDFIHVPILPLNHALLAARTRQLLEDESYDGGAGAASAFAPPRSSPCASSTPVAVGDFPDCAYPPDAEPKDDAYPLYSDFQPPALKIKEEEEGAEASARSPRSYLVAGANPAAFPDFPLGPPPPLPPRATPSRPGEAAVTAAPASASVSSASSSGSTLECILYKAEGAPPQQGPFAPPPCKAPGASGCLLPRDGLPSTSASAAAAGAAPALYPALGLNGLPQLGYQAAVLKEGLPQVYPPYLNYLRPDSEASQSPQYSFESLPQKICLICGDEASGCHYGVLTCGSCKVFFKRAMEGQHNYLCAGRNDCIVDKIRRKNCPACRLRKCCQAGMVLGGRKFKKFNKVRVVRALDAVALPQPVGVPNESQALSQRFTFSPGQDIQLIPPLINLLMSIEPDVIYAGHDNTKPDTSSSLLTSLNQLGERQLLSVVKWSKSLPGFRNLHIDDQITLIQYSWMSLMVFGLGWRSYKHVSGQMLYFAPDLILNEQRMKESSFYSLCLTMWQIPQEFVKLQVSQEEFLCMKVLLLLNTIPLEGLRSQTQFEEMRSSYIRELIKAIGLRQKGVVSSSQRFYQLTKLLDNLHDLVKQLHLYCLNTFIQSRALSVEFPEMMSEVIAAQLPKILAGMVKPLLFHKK
On the technique in general: qHTS replaces the single test concentration by a dilution series.

The target is the same in assay [8]. Put plainly: qHTS assay to identify small molecule antagonists of the progesterone receptor (PR) signaling pathway (AID 1346795; active means well fitted inhibition curve with a large enough effect in the signal ratio in the repeat runs, not every such curve was filed as active; the % refers to the signal ratio). The gist of the method: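 PR-UAS-bla HEK293T cells with beta-lactamase reporter under UAS control, in 2% charcoal-stripped FBS, treated with compounds plus 1 nM promegestone (R5020, final) for 16 hr at 37C. Read-out: FRET beta-lactamase substrate fluorescence after 2 hr at room temperature.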

The nature of assay [9]: qHTS assay to identify small molecule antagonists of the progesterone receptor (PR) signaling pathway - cell viability counter screen (AID 1346798). Further: series mostly up to about 92 µM; nearly all actives have a fitted effect of over 50% in size. The gist of the method:
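PR-UAS-bla HEK293T cells, 3,000/well in 2% charcoal-stripped FBS medium, dosed with compounds plus R5020 agonist and incubated 16 h at 37C. Viability then measured in the same wells by CellTiter-Glo luminescence after 30 min at RT.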

Assay [10] in a line: qHTS assay to identify small molecule agonists of the progesterone receptor (PR) signaling pathway - cell viability counter screen (AID 1346799; calls by dose curve; further: nearly all actives have a fitted effect of over 45% in size). The method in brief:
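Counter screen in the PR-UAS-bla HEK293T wells (2% charcoal-stripped FBS, 16 h compound exposure at 37 C) after the bla read. CellTiter-Glo added, 30 min at room temperature, luminescence read as cell viability.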

Assay [11] can be described thus: qHTS assay to identify small molecule antagonists of the TGF-beta/Smad signaling pathway - cell viability counter screen (AID 1346824). Further: nearly all actives have a fitted effect of over 50% in size. The method in brief: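 SBE-bla HEK 293T cells, incubated overnight, then compound plus 0.25 ng/mL TGF-beta1 (stock added) for 5 hr at 37 C. Viability was read in the same wells by CellTiter-Glo luminescence after 30 min at room temperature.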

A short description of assay [12]: qHTS assay to identify small molecule agonists of the TGF-beta/Smad signaling pathway - cell viability counter screen (AID 1346829). Further: top concentration of the series differs between compounds; nearly all actives have a fitted effect of over 45% in size. The method in brief: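 Cytotoxicity counter screen: CellTiter-Glo luminescence (30 min, room temperature) measured in the SBE-bla HEK 293T reporter wells after 5 hr compound treatment at 37 C and the 2 hr substrate step.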
A short description of assay [13]: qHTS assay to identify small molecule agonists of the TGF-beta/Smad signaling pathway (AID 1346859; active means well fitted activation curve with a large enough effect in the signal ratio in the repeat runs, not every such curve was filed as active; the % refers to the signal ratio; further: series mostly up to about 77 µM). The method in brief: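 SBE-bla HEK293T cells plated overnight, then compound exposure for 5 h at 37 C. Beta-lactamase reporter read with LiveBLAzer B/G FRET substrate after 2 h at room temperature, fluorescence at 405 nm excitation, 460/530 nm emission.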
Assay [14] can be described thus: Human pregnane X receptor (PXR) small molecule agonists, qHTS cell viability counter screen (AID 1346977). Further: nearly all actives have a fitted effect of over 50% in size. Further: potency means the concentration at half of the fitted maximal effect. The method in brief:
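PXR-Luc HepG2 cells (2,000/well, 5% charcoal-stripped FBS) preincubated 5 hr, then exposed to compounds 24 hr at 37 C. Viability read in the same wells by CellTiter-Fluor fluorescence, reagent added at 23 hr, 1 hr incubation.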

Assay [15] can be described thus: qHTS assay to identify small molecule agonists of the estrogen receptor beta (ER-beta) signaling pathway - cell viability counter screen (AID 1259380). Further: nearly all actives have a fitted effect of over 30% in size. Further: potency means the concentration at half of the fitted maximal effect. The gist of the method: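 In this qHTS counter screen, HEK293T cells carrying an ER-beta/UAS beta-lactamase reporter, grown in 2% charcoal-stripped FBS, received compound for 16 hr; ATP-based CellTiter-Glo luminescence was then read after 30 min at room temperature.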

In assay [16] the target is Androgen receptor (Homo sapiens) (UniProt P10275). Put plainly: qHTS assay to identify small molecule agonists of the androgen receptor (AR) signaling pathway in the presence of an antagonist (AID 1259381; calls by dose curve; further: nearly all actives have a fitted effect of over 15% in size). The method in brief: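 AR antagonist background: nilutamide 3.0uM final. Cell line: MDA-kb2, MMTV-driven luciferase, responsive to both AR and GR. Exposure 16hr, 37C, no CO2; ONE-Glo luminescence.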
Chain of Androgen receptor (Homo sapiens) (P10275 whole entry, looked up): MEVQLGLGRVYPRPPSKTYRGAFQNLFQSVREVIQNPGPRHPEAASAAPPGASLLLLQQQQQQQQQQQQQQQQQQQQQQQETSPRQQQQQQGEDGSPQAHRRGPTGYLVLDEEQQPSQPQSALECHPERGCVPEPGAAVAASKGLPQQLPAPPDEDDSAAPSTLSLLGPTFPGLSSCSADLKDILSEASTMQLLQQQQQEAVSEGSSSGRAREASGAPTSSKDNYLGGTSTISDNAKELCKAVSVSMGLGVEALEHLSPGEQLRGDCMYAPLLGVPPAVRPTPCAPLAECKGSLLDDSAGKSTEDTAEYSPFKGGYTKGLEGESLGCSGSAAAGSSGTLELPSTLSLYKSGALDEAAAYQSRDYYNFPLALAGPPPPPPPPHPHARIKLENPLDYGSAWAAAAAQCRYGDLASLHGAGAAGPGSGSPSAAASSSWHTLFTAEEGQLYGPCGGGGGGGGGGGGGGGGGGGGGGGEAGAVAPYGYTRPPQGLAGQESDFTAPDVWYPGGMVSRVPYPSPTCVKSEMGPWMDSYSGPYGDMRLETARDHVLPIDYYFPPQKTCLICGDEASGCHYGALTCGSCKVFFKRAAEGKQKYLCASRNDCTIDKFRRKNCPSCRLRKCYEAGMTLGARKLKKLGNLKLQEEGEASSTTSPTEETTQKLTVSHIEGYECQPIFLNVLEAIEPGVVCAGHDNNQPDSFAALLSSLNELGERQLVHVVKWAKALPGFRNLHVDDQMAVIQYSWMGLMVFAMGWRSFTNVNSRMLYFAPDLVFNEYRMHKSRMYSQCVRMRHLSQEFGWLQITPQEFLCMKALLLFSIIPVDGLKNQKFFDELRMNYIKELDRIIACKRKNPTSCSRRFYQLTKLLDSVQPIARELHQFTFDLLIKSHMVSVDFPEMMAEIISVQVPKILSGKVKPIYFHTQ

The target of assay [17] is Thyrotropin receptor (Homo sapiens) (UniProt P16473). As to the kind of experiment: qHTS assay to identify small molecule antagonists of the thyroid stimulating hormone receptor (TSHR) signaling pathway (AID 1259385; calls by dose curve; further: nearly all actives have a fitted effect of over 20% in size; further: potency means the concentration at half of the fitted maximal effect). The gist of the method:
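TSHR-HEK293 cells (800/well) plated 18 h, then compounds with Ro20-1724 and TSH at 1.5 ng/mL final, 30 min at room temperature. cAMP quantified by HTRF (cAMP-d2/anti-cAMP-cryptate, 1 h); 15 concentrations in triplicate.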

In assay [18] the target is Thyrotropin-releasing hormone receptor (Homo sapiens) (UniProt P34981). As to the kind of experiment: qHTS assay to identify small molecule antagonists of the thyrotropin-releasing hormone receptor (TRHR) signaling pathway (AID 1346877; active means well fitted inhibition curve with a large enough effect in the repeat runs, not every such curve was filed as active; further: series mostly up to about 51 µM). The gist of the method: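 Human TRHR in HEK293 cells; inhibition of the intracellular calcium rise triggered by 1 nM TRH was followed by fluorescence over 3 min. Compounds were run at 15 concentrations, three replicates each.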
Chain of Thyrotropin-releasing hormone receptor (Homo sapiens) (P34981 whole entry, looked up): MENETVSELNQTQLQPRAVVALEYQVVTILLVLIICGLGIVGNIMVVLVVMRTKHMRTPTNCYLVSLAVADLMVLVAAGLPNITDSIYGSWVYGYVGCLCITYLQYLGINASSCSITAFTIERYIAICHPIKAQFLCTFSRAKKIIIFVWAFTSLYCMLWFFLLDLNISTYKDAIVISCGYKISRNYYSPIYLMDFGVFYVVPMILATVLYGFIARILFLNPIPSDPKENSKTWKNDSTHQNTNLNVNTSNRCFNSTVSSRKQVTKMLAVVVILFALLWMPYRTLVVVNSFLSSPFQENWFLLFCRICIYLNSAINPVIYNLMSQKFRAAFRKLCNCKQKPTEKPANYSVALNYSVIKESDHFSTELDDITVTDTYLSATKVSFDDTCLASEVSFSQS

The target is the same in assay [19]. As to the kind of experiment: qHTS assay to identify small molecule agonists of the thyrotropin-releasing hormone receptor (TRHR) signaling pathway (AID 1346891; calls by dose curve; further: potency means the concentration at half of the fitted maximal effect; on activation: series mostly up to about 58 µM). The gist of the method: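 HEK293 cells expressing TRHR plated 18 h at 37 C/5% CO2, calcium dye-loaded 2 h at 37 C, then compound added (agonist mode); kinetic calcium fluorescence read 3 min at 1 s intervals; 15 concentrations in triplicate.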

Values joined by “and” are separate entries in the source; they are usually repeats but may differ in a detail not shown here. Equal entries are not always repeated. Results filed as inconclusive are left out. Where a structure was tested more than once in an assay, its records may differ in their call. Active and inactive are the calls of the source. Unless noted, the call rests on the fitted dose curve; in most records, active means well fitted curve in the direction sought with a large enough effect in the repeat runs; inconclusive means weak or mixed curves; inactive means no such curve, though single readings can be large; an effect the other way counts as inactive or inconclusive.

Chain of Thyrotropin receptor (Homo sapiens) (P16473 whole entry, looked up): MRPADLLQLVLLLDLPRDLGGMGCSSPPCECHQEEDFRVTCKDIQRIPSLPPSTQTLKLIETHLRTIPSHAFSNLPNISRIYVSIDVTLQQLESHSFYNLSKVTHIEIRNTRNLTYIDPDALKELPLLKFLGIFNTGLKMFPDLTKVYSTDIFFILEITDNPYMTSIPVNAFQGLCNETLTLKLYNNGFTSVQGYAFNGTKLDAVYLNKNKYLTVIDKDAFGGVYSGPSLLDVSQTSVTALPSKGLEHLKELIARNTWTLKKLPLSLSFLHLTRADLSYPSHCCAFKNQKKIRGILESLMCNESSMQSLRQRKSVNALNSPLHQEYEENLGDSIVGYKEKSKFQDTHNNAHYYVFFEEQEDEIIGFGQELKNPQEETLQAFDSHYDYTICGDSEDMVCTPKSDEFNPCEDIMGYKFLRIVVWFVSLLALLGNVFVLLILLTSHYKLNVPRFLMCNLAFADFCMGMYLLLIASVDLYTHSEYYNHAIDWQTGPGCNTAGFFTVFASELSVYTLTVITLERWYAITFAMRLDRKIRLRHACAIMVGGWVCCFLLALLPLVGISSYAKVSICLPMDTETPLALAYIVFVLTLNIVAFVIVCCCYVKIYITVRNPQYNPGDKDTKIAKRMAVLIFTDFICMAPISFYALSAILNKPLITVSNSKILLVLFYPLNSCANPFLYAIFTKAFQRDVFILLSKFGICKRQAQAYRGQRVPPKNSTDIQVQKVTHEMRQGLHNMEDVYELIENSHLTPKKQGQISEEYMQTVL
Chain of Estrogen receptor beta (Homo sapiens) (Q92731 whole entry, looked up): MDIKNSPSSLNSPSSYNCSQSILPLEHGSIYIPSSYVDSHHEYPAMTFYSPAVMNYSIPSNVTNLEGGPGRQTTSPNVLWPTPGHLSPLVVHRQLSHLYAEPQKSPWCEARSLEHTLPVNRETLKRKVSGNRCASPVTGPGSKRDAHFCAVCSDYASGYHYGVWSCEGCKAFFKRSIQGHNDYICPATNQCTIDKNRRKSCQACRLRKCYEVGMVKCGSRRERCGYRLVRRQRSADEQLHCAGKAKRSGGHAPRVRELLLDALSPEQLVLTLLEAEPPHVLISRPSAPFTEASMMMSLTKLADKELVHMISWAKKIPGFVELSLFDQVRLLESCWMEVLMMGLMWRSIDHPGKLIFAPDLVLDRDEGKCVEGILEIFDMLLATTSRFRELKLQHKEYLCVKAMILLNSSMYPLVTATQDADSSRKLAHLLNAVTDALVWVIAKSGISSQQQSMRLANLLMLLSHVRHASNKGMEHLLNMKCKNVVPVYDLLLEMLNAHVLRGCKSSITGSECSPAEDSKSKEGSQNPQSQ

As to `CC1=CC2C3CC(C=C3C)C2C1` (stereo not drawn), the Potency entry in assay [1], in [2], in [3], in assay [4], in assay [6] and in [7] was “inactive” throughout. Besides, the Potency entry in [8], in assay [9], in assay [10], in assay [11], in assay [12] and in [14] was “inactive” throughout. Besides, the call in [5] and in [13] was inactive.
In the case of `Cc1ccc(C)c(O)c1C`, the Potency entry in [3], in [15], in assay [4], in assay [17], in assay [6] and in assay [7] was “inactive” in each case. Moreover, the Potency entry in assay [8], in assay [9], in [10], in [11], in assay [12] and in assay [18] was “inactive” each time. For the same molecule, the Potency entry in assay [19] and in assay [14] was “inactive” each time. The result in assay [16], in [5] and in assay [13] was inactive.
For the molecule `O=C(Nc1ccc(Cl)cc1)Nc1ccc(Cl)c(Cl)c1`, the Potency entry in assay [1], in [4], in assay [7], in assay [11] and in [12] was “inactive” in each case. Further, the Potency in [3] was 21.6 µM (active) and 24.3 µM (active) and 26.6 µM (active); in assay [15], 1.08 µM (active) and 2.17 µM (active); in assay [17] it was 61.1 µM (active); in assay [6], “inactive and 33.5 µM (active)”; in assay [14] it was 7.08 µM (active) and 12.2 µM (active) and 13.3 µM (active). In addition, the result in assay [16], in [5] and in assay [13] was inactive.
As for `CC(C)OB(OC(C)C)OC(C)C`, the Potency entry in assay [1], in [2], in assay [3], in assay [15], in [4] and in assay [6] was “inactive” each time. Moreover, the Potency result in [7], in assay [8], in [9], in [11], in assay [12] and in [14] was “inactive” in each case. In assay [13], the molecule was classed as inactive.
As for `O=C1OC2(c3cc(Br)c(O)c(Br)c3Oc3c2cc(Br)c(O)c3Br)c2c(Cl)c(Cl)c(Cl)c(Cl)c21`, the Potency entry in assay [1], in [15], in assay [4], in [7], in assay [8] and in assay [9] was “inactive” throughout. Besides, the Potency result in assay [11], in [12] and in assay [18] was “inactive” throughout. Moreover, the Potency in assay [3] was 21.7 µM (active) and 16.6 µM (active); in assay [6] it was 24.4 µM (active) and 13.2 µM (active); in [19], 15.5 µM (active) and 23.6 µM (active); in assay [14], 2.51 µM (active) and 11.7 µM (active). Besides, the molecule was classed as inactive in assay [5] and in [13].
In the case of `O=C(/C=C/C=C/c1ccc2c(c1)OCO2)N1CCCCC1`, the Potency entry in assay [1], in assay [3], in [4], in [17], in [7] and in assay [9] was “inactive” throughout. In addition, the Potency result in [11], in [12], in assay [18], in assay [19] and in assay [14] was “inactive” throughout. Also, the outcome in [5] and in [13] was inactive.
With `O=C1c2cccc(O)c2C(=O)c2c(O)cccc21`, the Potency result in [2], in [4], in [7], in assay [8], in assay [9] and in assay [10] was “inactive” in each case. The Potency entry in assay [11], in assay [12], in [18], in assay [19] and in assay [14] was “inactive” throughout. The call in assay [5] and in assay [13] was inactive.

(Values after PubChem BioAssay (Tox21).)
